The list is not random: actives were taken first. Their share in the collection is about 4.7%.
D1 antagonist: blocks dopamine activation of the human D1 receptor; HEK293 TREx D1 cells, calcium flux, dopamine EC80; stronger effect = lower value; activity change, negative = inhibition, % at 10 µM; 360,000 tested, 3.2% active; in the data active means activity change below about -30%
Target sequence (P21728 whole entry, looked up): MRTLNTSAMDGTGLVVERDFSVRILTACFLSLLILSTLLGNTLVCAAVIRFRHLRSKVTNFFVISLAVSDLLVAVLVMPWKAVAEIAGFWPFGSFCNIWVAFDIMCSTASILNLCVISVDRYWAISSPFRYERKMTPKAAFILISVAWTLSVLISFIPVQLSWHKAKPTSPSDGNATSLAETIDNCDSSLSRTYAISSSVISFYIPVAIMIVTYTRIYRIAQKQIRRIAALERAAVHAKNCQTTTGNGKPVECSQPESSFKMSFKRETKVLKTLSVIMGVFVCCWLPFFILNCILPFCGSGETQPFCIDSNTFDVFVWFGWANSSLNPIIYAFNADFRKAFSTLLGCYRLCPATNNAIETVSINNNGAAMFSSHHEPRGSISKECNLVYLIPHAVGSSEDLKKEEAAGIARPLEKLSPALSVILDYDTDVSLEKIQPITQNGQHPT
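Calcium flux readout: force-coupled, inducible Hek293 Trex D1 line, cells induced overnight at 30 C with tetracycline, dye-loaded 30–90 min at RT. Antagonism scored against EC80 dopamine challenge given 180 s after compound.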
TRHR ag: agonists of human TRH receptor. P34981. TRHR cells, calcium flux fluo-8, FDSS agonist mode. activation, % at 2 µM. 360,000 tested, 0.18% active. AID 493084
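Agonist-mode FDSS calcium read (Ex 480/Em 530, 1 s cycles) in 1536-well TRHR cells with fluo-8 dye, after 10-cycle baseline and 23 nL compound addition; TRH at EC20 (10 nM final) added afterwards for the enhancer phase.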
D1 potentiator: potentiators of human D1 dopamine receptor. P21728. HEK293 TREx D1 cells, calcium flux, dopamine EC20 potentiation. potentiation, % at 10 µM. 360,000 tested, 0.036% active. AID 504651; in the data active means potentiation above about 30%
TRHR enhancer: allosterically enhances the human TRH receptor; P34981; TRHR cells, fluo-8 calcium fluorescence, EC20 TRH enhancement; enhancement, % at 2 µM; 360,000 tested, 0.66% active; AID 493056; in the data active means enhancement above about 30%
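TRHR-expressing cells loaded with fluo-8 calcium dye were read kinetically (ex 480/em 530) during compound addition, then stimulated with an EC20 of TRH (10 nM final). Enhancement of the Gq-mediated intracellular calcium response was scored.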
D1 agonist: human D1 receptor agonism. P21728. HEK293 T-REx D1 cells, calcium flux, agonist mode. activation, % at 2 µM. 360,000 tested, 1% active. AID 504660
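Inducible HEK293 T-REx D1 cells, force-coupled to calcium signalling, were plated at 4000 cells/well with tetracycline and held overnight at 30 C. After no-wash calcium dye loading, compound-evoked calcium rise over 180 s flagged agonists.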
Numbers stand for hits; n = inactive. Unless noted, no stated cut-off is given here; in the data, active means activation above about 30%; inactive means the rest.

SMILES | D1 antagonist | TRHR ag | D1 potentiator | TRHR enhancer | D1 agonist
C/C(=N\Nc1ccc([N+](=O)[O-])cc1)c1ccco1 | n | n | n | n | 33
COc1cccc(CNC(=O)c2ccc(C)c(NC3=NC4CS(=O)(=O)CC4S3)c2)c1 (stereo not given) | -32 | n | n | n | n
Cc1csc2nc(COC(=O)c3cccc(NC(=O)c4cccc(Cl)c4)c3)cc(=O)n12 | n | n | n | n | n
COc1ccc(-c2cc3c(=O)n(CC(=O)Nc4ccc(Br)c(C)c4)ccn3n2)cc1OC | n | n | n | n | n
Cc1[nH]c2ccccc2c1SCCNC(=O)c1ccc(F)cc1 | -34 | n | n | n | n
Cc1c(CNCCCc2ccccc2)c(C(=O)O)c(C)n1Cc1cccc(Cl)c1 | n | n | n | n | n
COC(=O)c1ccc(N2CCN(C(C)=O)CC2)c(NC(=O)COc2ccccc2C)c1 | n | n | n | n | n
Cc1nc2c(Cl)cccc2c2c1CC(CBr)O2 (stereo not given) | -31 | n | n | n | n
CC1CCN(C(=O)c2cc(-c3ccc4c(c3)OCO4)on2)CC1 | -33.2 | n | n | n | n
Cc1cccc(N2CCN(S(=O)(=O)c3cc(C(=O)Nc4ccccc4Cl)ccc3F)CC2)c1C | n | n | n | n | n
COc1cc(NC(=O)CSc2ccc3c(c2)OCCO3)cc(OC)c1OC | -36 | n | n | n | n
COC(=O)c1cc(NC(=O)c2ccc(-c3ccccc3)cc2)ccc1Cl | n | n | n | n | n
Cc1cc(C)c(C(=O)NC2CC(C)(C)Cc3c2cnn3-c2cccc(F)c2)[nH]1 (stereo not given) | n | n | n | n | n
CCOc1ccc(NC2=C(Cl)C(=O)N(Cc3ccccc3)C2=O)cc1 | -30 | n | n | n | n
CCc1ccc(C(=O)Nc2ccc3nc(C)ccc3c2)cc1 | -31 | n | n | n | n
COc1ccc(C2/C=C\CN(C(=O)c3ccc(C)cc3)[C@H](Cc3ccccc3)C(=O)N2Cc2ccc(F)cc2)cc1 (stereo not given in full) | -50 | n | n | n | n
NCCCCCc1cn([C@@H](CCC(=O)O)C(=O)NCCCCCCCCCCC(=O)N2CCNCC2)nn1 | n | n | n | n | n
COc1ccccc1CC(=O)NCCc1ccccc1 | n | n | n | n | n
CC(C)OCCCNC(=O)CCCn1c(SCC(N)=O)nc2c(sc3ccccc32)c1=O | n | n | n | n | n
COc1ccc(NC(=O)c2cc3c([nH]c2=O)CC(c2ccccc2)CC3=O)cc1 (stereo not given) | n | n | n | n | n
COc1ccc(N2CCN(CCNC(=O)Nc3ccc(Cl)cc3)CC2)cc1 | n | n | n | n | 37.8
CN(CC/C=C1/c2ccccc2CSc2ccccc21)CCCO | n | n | n | n | 30.8
CCC(=O)NC(=S)Nc1ccccc1OC | n | n | n | n | n
COc1ccc(Cc2nc3ccccc3n2Cc2ccccc2C)cc1 | n | n | n | n | n
CCc1nc(NCC2CCCO2)c(C#N)c2c1COC(C)(C)C2 (stereo not given) | -35 | n | n | n | n
SMILES | D1 antagonist | TRHR ag | D1 potentiator | TRHR enhancer | D1 agonist
COC(=O)Cn1c(CN(C)Cc2ccccc2)nc2c1c(=O)n(C)c(=O)n2C | n | n | n | n | n
O=C1CCNc2ccc(-c3ccccc3)cc21 | n | n | n | n | 68.1
CC(C)(C)OC(=O)N1CCC(c2c(C(=O)NCc3cccc(Cl)c3)cnn2-c2ccc(F)cc2)CC1 | -42.6 | n | n | n | n
COc1ccc(C)c2sc(N3CCCC3)nc12 | -37 | n | n | n | n
CCOc1ccc(OC(=O)c2c(-c3ccccc3Cl)noc2C)cc1 | n | n | n | n | n
Cc1c(C(=O)OCC2CCCCC2)[nH]c2c1C(=O)CC(c1ccccc1Cl)C2 (stereo not given) | n | n | n | n | n
COc1ccc(C(=O)NNC(=O)C(=O)NC2CCCCC2)cc1 | -46.5 | n | n | n | n
N#Cc1ccc(-c2ccco2)nc1SCc1ccccc1 | -92.8 | n | n | n | n
Cc1ccc2ncccc2c1N | -63 | n | n | n | n
COc1ccc(N2CCN(C(c3cc(OC)ccc3OC)c3nnnn3Cc3ccco3)CC2)cc1 (stereo not given) | n | n | n | 39 | n
COc1ccc(-c2nn(-c3ccccc3)cc2C(=O)NC(=S)N2CCOCC2)cc1OC | -38.6 | n | n | n | n
CCOC(=O)c1ccccc1NC(=O)c1cc2c(s1)-c1ccccc1SC2 | -45 | n | n | n | n
COc1cc2c(cc1OC)C(COc1cccc(C(F)(F)F)c1)NCC2 (stereo not given) | n | n | n | n | 32
COc1ccc(CCNC(=O)c2c(C)cc(=O)oc2C)cc1OC | n | n | n | n | n
O=S(=O)(NCCc1cn2ccsc2n1)c1ccc(Cl)cc1 | n | n | n | n | n
O=C(c1ccc(F)cc1)C1CCN(C(=S)NCC2CCCO2)CC1 (stereo not given) | -35 | n | n | n | n
CC(NC(=O)c1ccccc1Cl)C(=O)Nc1ccc2c(c1)OCO2 (stereo not given) | -83 | n | n | n | n
COc1ccc(NC(=O)CSc2nc3ccccc3c(=O)n2CCCN2CCOCC2)c(OC)c1 | -33 | n | n | n | n
Cc1ccc(C)c(CN2C(=O)CSc3ccc(C(=O)NCc4ccc(F)cc4)cc32)c1 | n | n | n | n | n
CC(=O)c1ccc(NC(=O)C(C)OC(=O)c2cccc(-n3cnnn3)c2)cc1 (stereo not given) | n | n | n | n | n
O=C(CNC(=O)c1ccc(F)cc1)OCc1cc(=O)n2nc(C3CC3)sc2n1 | n | n | n | n | n
O=C(Nc1cccc(C(=O)N2CCCCCC2)c1)c1ccco1 | n | n | n | n | n
Cc1ccc2nc(CCc3nc4ccc(C)cc4o3)oc2c1 | n | n | n | n | n
Cc1cc(C)cc(OCC(=O)N(Cc2cccs2)c2ccc(Cl)cc2)c1 | n | n | n | n | 33
O=C(NN1C(=O)C2C3C=CC(C4CC34)C2C1=O)c1ccc(Cl)c(Cl)c1 (stereo not given) | n | n | n | 30 | n
CCN(CC)S(=O)(=O)c1nnc(NC(=O)c2ccc(C(C)C)cc2)s1 | n | n | n | n | n
CCCNC(=O)c1ccc2c(=O)c(O)c(-c3ccc(C)cc3)[nH]c2c1 | -93 | n | n | n | n
CCOc1cc(N(CC)CC)ccc1/C=C(/C#N)c1nc2ccccc2[nH]1 | n | 41 | n | n | 57

Screening results as filed in PubChem BioAssay.
